The source holds several records for some structures; these can differ, active in one and inactive in another. The source made the active and inactive calls. Rule for the calls: active = hit-call score of the fitted dose curve at least 0.9, where 1 is the maximum; inactive = score below 0.9.
Each compound was assayed on Tissue plasminogen activator (tPA), PLAT (gene 5327) (assay: BSK_BE3C_tPA: BioMAP Diversity Plus: BE3C Assay for Tissue plasminogen activator (tPA) Biomarker Activity (AID 2283041)). Details: primary human bronchial epithelial cells; actives raise or lower the signal.
Description: BSK_BE3C is a cell-based, multiplexed-readout assay that uses bronchial epithelial cell, a human lung primary cell, with measurements taken at 24 hours after chemical dosing in a 96-well plate.BSK_BE3C_tPA is an assay component measured in the BSK_BE3C assay. It measures tPA antibody related to regulation of gene expression using ELISA technology.Data from the assay component BSK_BE3C_tPA was analyzed into 1 assay endpoint. This assay endpoint, BSK_BE3C_tPA, was analyzed with bidirectional fitting relative to DMSO as the negative control and baseline of activity. Using a type of binding reporter, gain or loss-of-signal activity can be used to understand changes in the signaling as they relate to the gene PLAT. Furthermore, this assay endpoint can be referred to as a primary readout, because this assay has produced multiple assay endpoints where this one serves a signaling function. To generalize the intended target to other relatable targets, this assay endpoint is annotated to the protease intended target family, where the subfamily is serine protease.
The levels of cell surface (or secreted, indicated by the prefix "s") biomarker endpoints were measured by ELISA. Overt cytotoxicity to cells in confluent adherent cultures (all systems other than the BT system) was assessed by measuring total protein levels using sulforhodamine B (SRB) staining in parallel cultures at the time of biomarker measurements, indicated as SRB endpoints. For proliferation assays for adherent cell types, individual cell types are cultured at sub-confluence and relative cell numbers quantified by SRB staining at time points optimized for each system (48 h: 3C and CASM3C systems; 72 h: BT and HDF3CGF systems; 96 h: SAg system). SRB was performed by staining cells with 0.1% SRB after fixation with 10% TCA and reading wells at 560 nm.Viability and proliferation of PBMC (T cells) was quantified by Alamar Blue reduction for the SAg and BT systems. For PBMC viability (referred to as PBMC Cytotoxicity within the assay endpoint names), cells were plated (75,000/well in a 96-well plate) and then chemical samples added for 1 h before addition of activators, SEB and TSST-1 (20 ng/mL final concentration each). Cells were incubated for 90 h. Then, Alamar Blue (20 uL/well) (Invitrogen, Cat DAL1100) was added for 6 h, and the plates were read with a fluorescence microplate reader at 546/580 nm (excitation/emission). For PBMC proliferation, cells were plated and activated as above but incubated for only 16 h prior to addition of Alamar Blue. Plates were read after 6 h.

SMILES | outcome | AC50
O=P1(NCCCl)OCCCN1CCCl (stereo not given) | inactive | 
[Cd+2].[Cl-].[Cl-] | inactive | 26 µM (active)
CC(=O)/C=C/c1ccccc1 | inactive | 
O=[N+]([O-])O | inactive | 
Oc1ccc(C2(c3ccc(O)cc3)c3ccccc3-c3ccccc32)cc1 | inactive | 
COc1ccc(CO)cc1 | inactive | 
O=S(=O)(c1ccccc1)c1ccccc1 | inactive | 
CCC(C)c1cc([N+](=O)[O-])cc([N+](=O)[O-])c1OC(=O)C=C(C)C (stereo not given) |  | 6.13 µM (active)
CC(C)(c1cc(Cl)c(O)c(Cl)c1)c1cc(Cl)c(O)c(Cl)c1 | inactive | 
Cc1ccc(OP(=O)(Oc2ccc(C)cc2)Oc2ccc(C)cc2)cc1 (tested in a mixture with another compound) | inactive | 
O=C(O)CCCc1ccc(N(CCCl)CCCl)cc1 | inactive | 10.7 µM (active)
CC(C)CCCCCCCOC(=O)c1ccccc1C(=O)OCCCCCCCC(C)C | inactive | 
O=C(CCl)c1ccccc1 | inactive | 
C=CCN(CC=C)C(=O)C(Cl)Cl | inactive | 
Nc1ccc(-c2ccc(N)c(N)c2)cc1N | inactive | 
Oc1cc(Cl)ccc1Cl | inactive | 
O=C1C=CC(=O)C=C1 | inactive | 34.9 µM (active)
O=C1C(Cl)=C(Cl)C(=O)C(Cl)=C1Cl | inactive | 
CC(C)CCCCCCCOP(=O)(Oc1ccccc1)Oc1ccccc1 |  | 3.21 µM (active)

SMILES | outcome | AC50
CNC(=O)Oc1cc(C)c(SC)c(C)c1 | inactive | 
COCC(=O)N(c1c(C)cccc1C)N1CCOC1=O | inactive | 
CCCOC(=O)c1ccccc1C(=O)OCCC | inactive | 
Clc1ccc(-c2ccccc2)cc1 | inactive | 
C=CC(=O)OCC(CC)CCCC (stereo not given) | inactive | 
CC(C)(C)C(=O)CCl | inactive | 
O=c1[nH]c(Cl)c(Cl)cc1Cl | inactive | 
CC(C)(C)C(O)C(Oc1ccc(-c2ccccc2)cc1)n1cncn1 (stereo not given) | inactive | 
CCCC[N+](CCCC)(CCCC)CCCC | inactive | 
O=[N+]([O-])C=Cc1ccccc1 | inactive | 
N#CCCCCC#N | inactive | 
CC(C)COP(=O)(OCC(C)C)OCC(C)C | inactive | 
CCc1cc(C)cc(CC)c1-c1c(OC(=O)C(C)(C)C)n2n(c1=O)CCOCC2 |  | 5.24 µM (active)
O=[N+]([O-])c1ccc(Cl)cc1 | inactive | 
COC(C)(C)CCC[C@H](C)C/C=C/C(C)=C/C(=O)OC(C)C |  | 9.71 µM (active)
c1ccc(Nc2ccc3ccccc3c2)cc1 | inactive | 
O=c1c2ccccc2c(=O)c2c1cc(Cl)c1[nH]c3c([nH]c12)c(Cl)cc1c(=O)c2ccccc2c(=O)c13 | inactive | 
CCCCCCCCCCCC#N | inactive | 

Reference: PubChem BioAssay (EPA / NIEHS)
